# According to PubChem BioAssay (Tox21):
# Activity calls are given as the source filed them. Calls follow the shape of the dose curve; as a rule, active = well fitted curve in the direction sought with a large enough effect in the repeat runs; inconclusive = weak or mixed curves; inactive = flat fitted curve, though single readings scatter.
# Assay: qHTS assay to test for compound auto fluorescence at 535 nm (green) in HepG2 cells (AID 720675)
# Settings: green autofluorescence 485/535 nm, 1 h; series mostly up to 91.3 µM; fluorescence, % of fluorescein control: at the top concentration
# % is scaled to controls: 0 for no effect and ±100 for the full control effect.
SMILES,"fluorescence, % of fluorescein control",outcome
CCCCS,-0.0091% [at 95.7 µM] (inactive),–
CCNC(=O)C(C)OC(=O)Nc1ccccc1 (configuration not stated),-0.106% (inactive),–
CC(C)(Sc1cc(C(C)(C)C)c(O)c(C(C)(C)C)c1)Sc1cc(C(C)(C)C)c(O)c(C(C)(C)C)c1,-0.143% [at 18.6 µM] (inactive),–
O=C(O)CCC(=O)Nc1ccc(S(=O)(=O)Nc2nccs2)cc1,-0.003% [at 18.6 µM] (inactive),–
CCCCC(CC)CCC(CC(C)C)OS(=O)(=O)O (configuration not stated),–,inactive
Cc1ccc2cccnc2c1,-0.0203% (inactive),–
CN(C)CCC[C@@]1(c2ccc(F)cc2)OCc2cc(C#N)ccc21,0.0279% [at 46 µM] (inactive),–
CCN(CC)CC,-0.0861% [at 95.7 µM] (inactive),–
C=C(C)C(=O)OCCOC1CC2CC1C1C=CCC21 (configuration not stated),-0.0037% [at 95.7 µM] (inactive),–
C=CC(=O)CC,-0.0002% [at 95.7 µM] (inactive),–
CCOCCOCCOC(C)=O,0.0013% [at 95.7 µM] (inactive),–
CCCCCC(=O)CC,-0.186% [at 95.7 µM] (inactive),–
C/C=C(\C)C=O,-0.0481% (inactive),–
NC[C@H]1O[C@H](O[C@H]2[C@H](O)[C@@H](O[C@H]3O[C@H](CO)[C@@H](O)[C@H](N)[C@H]3O)[C@H](N)C[C@@H]2N)[C@H](N)[C@@H](O)[C@@H]1O,–,inactive
Cc1ccc(NC(N)=O)cc1,0.072% (inactive),–
CC(C)(O)CCCC1=CCC(C=O)CC1 (configuration not stated),-0.0189% [at 95.7 µM] (inactive),–
CCc1ccc(CC)cc1,0.0638% (inactive),–
CCCCCCCCCCCCCCCC(=O)OC,-0.0233% [at 18.6 µM] (inactive),–
CC[N+](C)(CC)CC,-0.0037% (inactive),–
CCCCCCCCCCCCCCCCN(C)C,-0.0084% [at 3.72 µM] (inactive),–
Cc1cc(C)c(C)c(C)c1,-0.0552% (inactive),–
O=C(O)COc1ccc2ccccc2c1,0.0016% (inactive),–
Cc1ccc(N)nc1,-0.0149% (inactive),–
CCCC(C)C(O)CC (configuration not stated),0.0317% (inactive),–
N=C(N)N,-0.0766% [at 46 µM] (inactive),–
CN1C(CCl)Nc2cc(Cl)c(S(N)(=O)=O)cc2S1(=O)=O (configuration not stated),-0.0305% [at 46 µM] (inactive),–
CC(C)(C)C(=O)CC(=O)C(C)(C)C,-0.0092% [at 95.7 µM] (inactive),–

# Assay: qHTS assay to test for compound auto fluorescence at 460 nm (blue) in HEK293 cells (AID 720678)
# Settings: blue autofluorescence 405/460 nm; series mostly up to 91.3 µM; fluorescence, % of triamterene: at the top concentration
# Outline: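 Triamterene serves as the blue fluorophore standard. Compound signal at 405/460 nm is read in HEK293 wells (2,000 cells, 10% dialyzed FBS) after overnight treatment at 37C.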
SMILES,"fluorescence, % of triamterene",outcome
CCCCS,-0.0975% [at 95.7 µM] (inactive),–
CCNC(=O)C(C)OC(=O)Nc1ccccc1 (configuration not stated),0.0058% (inactive),–
CC(C)(Sc1cc(C(C)(C)C)c(O)c(C(C)(C)C)c1)Sc1cc(C(C)(C)C)c(O)c(C(C)(C)C)c1,-0.428% [at 18.6 µM] (inactive),–
O=C(O)CCC(=O)Nc1ccc(S(=O)(=O)Nc2nccs2)cc1,0.029% [at 18.6 µM] (inactive),–
CCCCC(CC)CCC(CC(C)C)OS(=O)(=O)O (configuration not stated),–,inactive
Cc1ccccc1C#N,0.0045% (inactive),–
COC(=O)c1ccccc1Cl,0.0429% (inactive),–
Cc1ccc2cccnc2c1,0.295% (inactive),–
Cc1cc(N)no1,0.0111% [at 95.7 µM] (inactive),–
CN(C)CCC[C@@]1(c2ccc(F)cc2)OCc2cc(C#N)ccc21,-0.291% [at 46 µM] (inactive),–
CCN(CC)CC,0.0499% [at 95.7 µM] (inactive),–
C=C(C)C(=O)OCCOC1CC2CC1C1C=CCC21 (configuration not stated),0.0058% [at 95.7 µM] (inactive),–
O=C(O)CCCCCCCCCC(=O)O,-0.298% (inactive),–
CC(O)CCCCn1c(=O)c2c(ncn2C)n(C)c1=O (configuration not stated),0.0307% [at 46 µM] (inactive),–
C=CC(=O)CC,-0.254% [at 95.7 µM] (inactive),–
CCOCCOCCOC(C)=O,2.03% [at 95.7 µM] (inactive),–
CCCCCC(=O)CC,0.0478% [at 95.7 µM] (inactive),–
C/C=C(\C)C=O,-0.006% (inactive),–

SMILES,"fluorescence, % of triamterene",outcome
NC[C@H]1O[C@H](O[C@H]2[C@H](O)[C@@H](O[C@H]3O[C@H](CO)[C@@H](O)[C@H](N)[C@H]3O)[C@H](N)C[C@@H]2N)[C@H](N)[C@@H](O)[C@@H]1O,–,inactive
Cc1ccc(NC(N)=O)cc1,-0.2% (inactive),–
CC(C)(O)CCCC1=CCC(C=O)CC1 (configuration not stated),-0.024% [at 95.7 µM] (inactive),–
CCCC(=O)OC,0.0621% (inactive),–
CCc1ccc(CC)cc1,0.0121% (inactive),–
CCCCCCCCCCCCCCCC(=O)OC,0.179% [at 18.6 µM] (inactive),–
O=S(=O)(O)CC(O)CCl (configuration not stated),-0.0629% (inactive),–
CC[N+](C)(CC)CC,-0.0036% (inactive),–
CCCCCCCCCCCCCCCCN(C)C,-0.0322% [at 3.72 µM] (inactive),–
Cc1cc(C)c(C)c(C)c1,0.0124% (inactive),–
O=C(O)COc1ccc2ccccc2c1,-0.0256% (inactive),–
Cc1ccc(O)c([N+](=O)[O-])c1,-0.0415% [at 95.7 µM] (inactive),–
Cc1ccc(N)nc1,0.159% (inactive),–
CCCC(C)C(O)CC (configuration not stated),-0.234% (inactive),–
N=C(N)N,-0.0276% [at 46 µM] (inactive),–
CN1C(CCl)Nc2cc(Cl)c(S(N)(=O)=O)cc2S1(=O)=O (configuration not stated),-0.0091% [at 46 µM] (inactive),–
CC(C)(C)C(=O)CC(=O)C(C)(C)C,0.0048% [at 95.7 µM] (inactive),–

# Assay: qHTS assay to test for compound auto fluorescence at 590 nm (red) in HEK293 cells (AID 720679)
# Settings: red autofluorescence 540/590 nm; series mostly up to 91.3 µM; fluorescence, % of fluorescent control: at the top concentration
# Outline: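 We plated HEK293 cells in 10% dialyzed FBS medium, let them adhere for 4-5 hr, then added 23 nL compound. Overnight at 37C and 5% CO2 preceded fluorescence measurement at 540/590nm.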
SMILES,"fluorescence, % of fluorescent control",outcome
CCCCS,-0.249% [at 95.7 µM] (inactive),–
CCNC(=O)C(C)OC(=O)Nc1ccccc1 (configuration not stated),-0.0215% (inactive),–
CC(C)(Sc1cc(C(C)(C)C)c(O)c(C(C)(C)C)c1)Sc1cc(C(C)(C)C)c(O)c(C(C)(C)C)c1,-1.27% [at 18.6 µM] (inactive),–
O=C(O)CCC(=O)Nc1ccc(S(=O)(=O)Nc2nccs2)cc1,-0.0693% [at 18.6 µM] (inactive),–
CCCCC(CC)CCC(CC(C)C)OS(=O)(=O)O (configuration not stated),–,inactive
Cc1ccccc1C#N,0.552% (inactive),–
COC(=O)c1ccccc1Cl,-0.44% (inactive),–
Cc1ccc2cccnc2c1,-0.167% (inactive),–
Cc1cc(N)no1,0.0121% [at 95.7 µM] (inactive),–
CN(C)CCC[C@@]1(c2ccc(F)cc2)OCc2cc(C#N)ccc21,0.259% [at 46 µM] (inactive),–
CCN(CC)CC,-0.481% [at 95.7 µM] (inactive),–
C=C(C)C(=O)OCCOC1CC2CC1C1C=CCC21 (configuration not stated),0.0753% [at 95.7 µM] (inactive),–
O=C(O)CCCCCCCCCC(=O)O,-0.257% (inactive),–
CC(O)CCCCn1c(=O)c2c(ncn2C)n(C)c1=O (configuration not stated),0.0013% [at 46 µM] (inactive),–
C=CC(=O)CC,-0.278% [at 95.7 µM] (inactive),–
CCOCCOCCOC(C)=O,-0.154% [at 95.7 µM] (inactive),–
CCCCCC(=O)CC,0.151% [at 95.7 µM] (inactive),–
C/C=C(\C)C=O,0.24% (inactive),–

SMILES,"fluorescence, % of fluorescent control",outcome
NC[C@H]1O[C@H](O[C@H]2[C@H](O)[C@@H](O[C@H]3O[C@H](CO)[C@@H](O)[C@H](N)[C@H]3O)[C@H](N)C[C@@H]2N)[C@H](N)[C@@H](O)[C@@H]1O,–,inactive
Cc1ccc(NC(N)=O)cc1,-0.0977% (inactive),–
CC(C)(O)CCCC1=CCC(C=O)CC1 (configuration not stated),-0.203% [at 95.7 µM] (inactive),–
CCCC(=O)OC,0.304% (inactive),–
CCc1ccc(CC)cc1,0.1% (inactive),–
CCCCCCCCCCCCCCCC(=O)OC,-0.225% [at 18.6 µM] (inactive),–
O=S(=O)(O)CC(O)CCl (configuration not stated),0.088% (inactive),–
CC[N+](C)(CC)CC,-0.0264% (inactive),–
CCCCCCCCCCCCCCCCN(C)C,-0.181% [at 3.72 µM] (inactive),–
Cc1cc(C)c(C)c(C)c1,-0.172% (inactive),–
O=C(O)COc1ccc2ccccc2c1,-0.0616% (inactive),–
Cc1ccc(O)c([N+](=O)[O-])c1,0.131% [at 95.7 µM] (inactive),–
Cc1ccc(N)nc1,-0.245% (inactive),–
CCCC(C)C(O)CC (configuration not stated),-0.0057% (inactive),–
N=C(N)N,-0.245% [at 46 µM] (inactive),–
CN1C(CCl)Nc2cc(Cl)c(S(N)(=O)=O)cc2S1(=O)=O (configuration not stated),-0.567% [at 46 µM] (inactive),–
CC(C)(C)C(=O)CC(=O)C(C)(C)C,0.2% [at 95.7 µM] (inactive),–
